{
  "source": "PubChem BioAssay (NCATS)",
  "note": "Results filed as inconclusive are left out. Entries that show only a call come without a potency. Active and inactive are the calls of the source. Calls follow the shape of the dose curve; as a rule, active = well fitted inhibition curve with a large enough effect; inconclusive = small, poorly fitted or top-dose-only effect; inactive = flat fitted curve, though single readings scatter. Potency is read from the fitted curve at half-maximal effect.",
  "data": [
    {"test_system": "CP211", "experiment": "qHTS profiling for inhibitors of Plasmodium falciparum proliferation (AID 504749); also: nearly all actives have a fitted effect of over 60% in size", "conditions": "P. falciparum in erythrocytes, SYBR Green DNA, 72 h; series mostly up to 28.7 µM", "procedure,_shortened": "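Quantitative HTS: compounds pinned into medium, infected erythrocytes added (0.3% parasitemia, 2.5% hematocrit), 72 h culture at 37 C under 5% CO2. Saponin/Triton lysis with SYBR Green I, overnight RT, then fluorescence read.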", "values": [
      {"smiles": "Nc1ccc(S(N)(=O)=O)cc1", "Potency": "inactive"},
      {"smiles": "C[C@H](Cn1cnc2c(N)ncnc21)OCP(=O)(O)O", "Potency": "inactive"},
      {"smiles": "CCOc1cc(CC(=O)N[C@@H](CC(C)C)c2ccccc2N2CCCCC2)ccc1C(=O)O", "Potency": "inactive"},
      {"smiles": "Oc1ccc(OCc2ccccc2)cc1", "Potency": "inactive"},
      {"smiles": "Cc1cccc(C)c1OCC(=O)N[C@@H](Cc1ccccc1)[C@@H](O)C[C@H](Cc1ccccc1)NC(=O)[C@H](C(C)C)N1CCCNC1=O", "Potency": "7.57 µM (active)"},
      {"smiles": "CNC[C@@H](O)[C@@H](O)[C@H](O)[C@H](O)CO", "Potency": "inactive"},
      {"smiles": "CCC1=C(C)CN(C(=O)NCCc2ccc(S(=O)(=O)NC(=O)NC3CCC(C)CC3)cc2)C1=O", "note": "(stereo not drawn)", "Potency": "inactive"},
      {"smiles": "COc1cc(OC)c(C(=O)CCCN2CCCC2)c(OC)c1", "Potency": "inactive"},
      {"smiles": "O=P(O)(O)C(O)(Cn1ccnc1)P(=O)(O)O", "Potency": "inactive"},
      {"smiles": "c1ccc2[nH]c(-c3cscn3)nc2c1", "Potency": "inactive"},
      {"smiles": "Cc1cc2cc3c(C)cc(=O)oc3c(C)c2o1", "Potency": "inactive"},
      {"smiles": "CC(C)[C@H](N)C(=O)OCCOCn1cnc2c(=O)[nH]c(N)nc21", "Potency": "inactive"},
      {"smiles": "CCCCN(CCCC)CCC(O)c1cc2c(Cl)cc(Cl)cc2c2cc(C(F)(F)F)ccc12", "note": "(stereo not drawn)", "Potency": "0.0642 µM (active)"},
      {"smiles": "Cc1cc(=O)oc2cc(O)ccc12", "Potency": "inactive"},
      {"smiles": "Nc1cc(C(Cl)=C(Cl)Cl)c(S(N)(=O)=O)cc1S(N)(=O)=O", "Potency": "inactive"},
      {"smiles": "C[C@]12CCC(=O)C=C1CC[C@@H]1[C@H]2[C@@H](O)C[C@@]2(C)[C@H]1CC[C@]2(O)C(=O)CO", "Potency": "inactive"},
      {"smiles": "Cc1c(OCC(F)(F)F)ccnc1CS(=O)c1nc2ccccc2[nH]1", "note": "(stereo not drawn)", "Potency": "inactive"},
      {"smiles": "C[Se]CCC(N)C(=O)O", "note": "(stereo not drawn)", "Potency": "inactive"},
      {"smiles": "CN(C)c1ccc2nc3ccc(=[N+](C)C)cc-3sc2c1", "Potency": "0.0601 µM (active)"},
      {"smiles": "O=C(NCCO[N+](=O)[O-])c1cccnc1", "Potency": "inactive"},
      {"smiles": "CCCCc1ccc2nc(NC(=O)OC)[nH]c2c1", "Potency": "inactive"},
      {"smiles": "O=C(O)c1cccc(-c2noc(-c3ccccc3F)n2)c1", "Potency": "inactive"},
      {"smiles": "O=C(O)c1cc(=O)c2c(OCC(O)COc3cccc4oc(C(=O)O)cc(=O)c34)cccc2o1", "Potency": "inactive"},
      {"smiles": "CC1(C)NC(=O)N(c2ccc([N+](=O)[O-])c(C(F)(F)F)c2)C1=O", "Potency": "inactive"},
      {"smiles": "O=C(O)CCNC(=O)c1ccc(N=Nc2ccc(O)c(C(=O)O)c2)cc1", "Potency": "inactive"},
      {"smiles": "Cc1ncc([N+](=O)[O-])n1CC(C)O", "note": "(stereo not drawn)", "Potency": "inactive"},
      {"smiles": "Cc1nc2n(c(=O)c1CCN1CCC(c3noc4cc(F)ccc34)CC1)CCCC2", "Potency": "inactive"},
      {"smiles": "N[C@@H](Cc1cc(I)c(Oc2cc(I)c(O)c(I)c2)c(I)c1)C(=O)O", "Potency": "inactive"}
    ]}
  ]
}
